Out of some 16,000 compounds screened, about 4,000 (25%) were called active. Inconclusive results (about 26%) are left out. The list is a sample of the results. Values without a mark were called inactive. The call rests on the fitted dose curve; in most records, active means well fitted curve in the direction sought with a large enough effect; inconclusive means small, poorly fitted or top-dose-only effect, or effect the other way; inactive means no such curve, though single readings can be large or run the other way.
Target: Cytochrome P450 2C9 (Homo sapiens) (UniProt P11712)
Sequence (P11712 whole entry, looked up): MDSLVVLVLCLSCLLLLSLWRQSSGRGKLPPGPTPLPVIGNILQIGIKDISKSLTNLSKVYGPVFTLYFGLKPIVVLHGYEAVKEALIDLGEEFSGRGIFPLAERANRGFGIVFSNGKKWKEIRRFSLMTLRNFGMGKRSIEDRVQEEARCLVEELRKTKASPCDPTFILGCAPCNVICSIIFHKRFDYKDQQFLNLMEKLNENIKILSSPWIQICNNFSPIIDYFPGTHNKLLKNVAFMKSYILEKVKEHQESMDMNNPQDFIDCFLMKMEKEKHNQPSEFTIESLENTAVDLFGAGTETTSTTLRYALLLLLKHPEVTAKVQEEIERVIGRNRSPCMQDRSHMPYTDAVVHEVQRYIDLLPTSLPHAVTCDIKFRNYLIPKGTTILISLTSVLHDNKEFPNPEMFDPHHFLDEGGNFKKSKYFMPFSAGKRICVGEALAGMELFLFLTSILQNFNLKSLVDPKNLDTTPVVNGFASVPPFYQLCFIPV
Test: Cytochrome panel assay with activity outcomes
Details: recombinant CYP, pro-luciferin dealkylation, luminescence, p450-cyp2c9; series mostly up to 57.1 µM
On the % scale 0 is the no-effect control and ±100 the full control effect.

SMILES	AC50	activity, negative = inhibition
NC1=C2NC=N[C@@H]2N(C/C=C\c2ccccc2)C=N1		1.29% [at 11.4 µM]
O=C1C(Cc2ccccc2)C(c2ccccc2)N1c1ccccc1 (stereo not given)	7.08 µM (active)	
Nc1[nH]c(=O)nc2c1ncn2[C@H]1O[C@@H](CO)[C@@H](O)[C@@H]1O		-0.314% [at 11.4 µM]
O=[N+]([O-])c1cccc2cn[nH]c12	inactive	
CC(C)(CO)[C@H](O)C(=O)NCCCO	inactive	
C[C@@H]1C(=O)N(C)C(=O)c2nc[nH]c21	inactive	
CC1=NS(=O)(=O)c2cc(Cl)ccc2N1	inactive	
N#Cc1ccc(CN2CC[C@@]3(CCCN(C(=O)c4cc(C(F)(F)F)cc(C(F)(F)F)c4)C3)C2)cc1	inactive	
CC(=O)Nc1c2c3c(cccc3n(C)c1=O)C(=O)c1ccccc1-2	15.8 µM (active)	
CCOC(=O)C1=C(CSc2nc3ccccc3s2)NC(=O)NC1c1cc(C)ccc1C (stereo not given)	3.55 µM (active)	
Cn1cc[nH]c1=S	inactive	
CC(=O)NCCNc1nc(-c2ccc3c(c2)OCO3)nc2ccccc12		5.84% [at 2.29 µM]
CCCCNN		-5.3% [at 11.4 µM]
COc1ccc2[nH]cc(CCNc3ncnc4ccc(-c5ccc6c(c5)OCO6)cc34)c2c1	0.126 µM (active)	
O=c1c(-c2ccc(O)cc2)coc2cc(O)cc(O)c12	inactive	
Clc1ccc(Cn2c(-c3cccnc3Cl)nc3ccccc32)c(Cl)c1	5.62 µM (active)	
CC(C)(C)NS(=O)(=O)c1ccc(NC(=O)NC2CCCCC2)cc1	20 µM (active)	
CC(C)[C@H](Sc1nc(N)nc2nc[nH]c12)C(=O)O		12.2% [at 11.4 µM]
CCN(CC)CCOC(=O)C(c1ccccc1)c1ccccc1	inactive	
COc1cc(C)cc2c(-c3c(O)cc(O)c4c3C[C@H](C)N[C@@H]4C)cc(-c3cc(-c4c(O)cc(O)c5c4C[C@H](C)N[C@@H]5C)c4cc(C)cc(OC)c4c3O)c(O)c12		-22.5% [at 11.4 µM]
Cc1ccc(S(=O)(=O)/C(C#N)=C/c2c(N3CC(C)OC(C)C3)nc3ccccn3c2=O)cc1 (stereo not given)	11.2 µM (active)	
CCCCC#Cc1ccccc1CC(=O)Nc1ccccc1	2.51 µM (active)	
CN1CCN(C(=O)c2ccc3c(=O)n4c(nc3c2)CCCCC4)CC1	inactive	
O=P(O)(O)O[C@@H]1O[C@H](CO)[C@@H](O)[C@H](O)[C@@H]1O		8.79% [at 11.4 µM]
N#C/C(=C/c1cccc(C(F)(F)F)c1)c1nc(CCN2C(=O)c3ccccc3C2=O)cs1	0.178 µM (active)	
N#Cc1cc2nc(O)c(O)nc2cc1[N+](=O)[O-]	inactive	
CN(C)CC(CN(C)C)c1ccccn1		-2.56% [at 11.4 µM]

SMILES	AC50	activity, negative = inhibition
NC(N)=NC(N)=Nc1ccccc1 (tested in a mixture with another compound)		-12.4% [at 11.4 µM]
COc1ccc(-n2c(=O)c(-c3ccc(F)cc3)nc3cnc(N4CCOCC4)nc32)cc1	inactive	
NC(=O)c1ccc(-c2nc(-c3ccc4c(c3)OCO4)c(-c3ccccn3)[nH]2)cc1	inactive	
CNNCc1ccc(C(=O)NC(C)C)cc1	inactive	
O=S(=O)(/N=C(\Sc1ccccc1)c1ccccc1)c1ccc(Cl)cc1	3.98 µM (active)	
CN(C)CC/C=C1\c2ccccc2COc2ccccc21	inactive	
O=C(CSc1nc2ccccc2o1)NC(=O)NCc1ccccc1	7.08 µM (active)	
CN(C)CCN(c1ccccn1)c1ccccn1		0.501% [at 11.4 µM]
C/C(CCC(=O)OC[C@@H]1O[C@H](C#Cc2ccccc2)C=C[C@@H]1Oc1ccc(C)cc1)=N/O[C@@H](C)CN1CCCCc2nc(C)c(C)cc21		-2.52% [at 11.4 µM]
O=S(=O)(O)c1nc2ccccc2n1Cc1ccccc1	25.1 µM (active)	
COC(=O)c1ccc(N2CCN(CC(=O)c3ccc(-c4ccccc4)cc3)CC2)c([N+](=O)[O-])c1	5.01 µM (active)	
CCn1nc(C)c(NC(=O)/C=C/c2cnn(C)c2C)c1C	inactive	
O=C(CCN1CCCCC1)N1CCc2c([nH]c3ccccc23)[C@H]1c1cccnc1		2.98% [at 11.4 µM]
CCC(Sc1nc(C)cc(=O)[nH]1)C(=O)Nc1nc2c(s1)CCCC2 (stereo not given)	7.94 µM (active)	
O=C(O)C1CCN(c2ncccn2)CC1	inactive	
CC(=O)N[C@@H]1CONC1=O		-5.39% [at 11.4 µM]
COc1ccc(S(=O)(=O)N2CCCCCC2)cc1N(C)S(=O)(=O)c1ccc(Cl)cc1	4.47 µM (active)	
COc1ccc(NC(=O)N2CCCC3(CCN(S(C)(=O)=O)CC3)C2)cc1	inactive	
COc1ccc(C(=O)N2CCC[C@@]3(CCN(c4cccc(-c5ccccc5)c4)C3)C2)cc1	inactive	
COC(=O)c1cc(C#N)c(NCc2ccc(Cl)cc2Cl)nc1C	inactive	
COc1ccc(O)c(/C=N/NC(=O)c2ccc(OCc3cccc(Br)c3)cc2)c1	inactive	
O=C1c2cccc3cccc(c23)C(=O)N1CC1CCN(CC(O)COc2ccc3ccccc3c2)CC1 (stereo not given)	0.891 µM (active)	
Clc1ccccc1-c1nc(N/N=C/c2cccnc2)c2ccccc2n1	2.24 µM (active)	
COc1ccc(NC(=O)N2CCCC3(CCN(C(=O)c4csnn4)CC3)C2)cc1	inactive	
CC(C)(C)c1cc(C(=O)O)c(CN2CCCCC2)o1	inactive	
CCOc1ccc(OCc2ccc(C(=O)N3CCc4ccccc4C3)o2)cc1	5.01 µM (active)	
C=CCNC(=O)c1cccn1-c1ccsc1C(=O)OC	inactive	

SMILES	AC50	activity, negative = inhibition
CCOC(=O)C1=C(C)N=C2c3ccccc3C(=O)C2C1c1ccc(Cl)cc1 (stereo not given)	0.562 µM (active)	
O=C(O)CNCCc1ccccc1		12.3% [at 11.4 µM]
O=C(Nc1ccccc1)N1CCC2(CC1)CCN(C(=O)c1csnn1)CC2	inactive	
O=c1c(-c2ccc(Cl)cc2)nc2cnc(N3CCNCC3)nc2n1Cc1cccs1	20 µM (active)	
CCOC(=O)N1CCN(c2nc(-c3cccs3)cc(C(F)(F)F)n2)CC1	1.58 µM (active)	
CC(=O)c1c(C)nc(-c2ccccc2)n1O	inactive	
NC(N)=NC(N)=Nc1c(F)c(F)c(F)c(F)c1F		0.138% [at 11.4 µM]
CCc1ccc(NC(=O)CS(=O)CC(=O)NCCCc2ccccc2)cc1 (stereo not given)	0.794 µM (active)	
Cc1nc2cnc(N(C)C)nc2n(-c2ccccc2)c1=O	inactive	
Cc1ccc(-n2[nH]c(C)c(C=Nc3ccc4[nH]c(=O)[nH]c4c3)c2=O)cc1C	inactive	
CCC[C@@H]1C[C@@]1(CCC)C(NS(=O)(=O)c1cccc2cccnc12)c1ccc(Cl)cc1 (stereo not given in full)	7.94 µM (active)	
CCOc1ccc(-n2c(SCC(=O)Nc3ccc4c(c3)OCCO4)nc3c(c2=O)SCC3)cc1	2.82 µM (active)	
COc1cccc(Cn2c(=O)cnc3cnc(OC)nc32)c1	inactive	
CC(C)NC[C@@H](O)COc1cccc2ccccc12	inactive	
Cc1cc(C)c(C(N)=O)c(NC(=O)Nc2ccccc2)n1	inactive	
O=c1c(-c2cc(F)cc(F)c2)nc2cnc(N3CCNCC3)nc2n1Cc1cccs1	3.98 µM (active)	
COc1nc(Oc2ccc(/C=N/O)cc2)nc(N(C)C)n1	inactive	
Cc1cc(NC(=O)c2ccco2)ccc1-n1cnnn1	10 µM (active)	
CCN(CCO)Cc1csc2cccc(Br)c12	inactive	
C[N+](C)(C)c1ccc([C@H](N)C(=O)O)cc1		-14.1% [at 11.4 µM]
COc1cc2ccc(=O)oc2cc1O	inactive	
COC(=O)Nc1nc2ccc(Sc3ccccc3)cc2[nH]1	inactive	
c1ccc2sc(SCSc3nc4ccccc4s3)nc2c1		-1.3% [at 11.4 µM]
CC(=O)NCCNc1cc(-c2ccccc2C)ncn1		5.2% [at 2.29 µM]
CCOC(=O)C(C)CC(C)C(=O)N1CCOCCN(C(=O)C(C)CC(C)C(=O)OCC)CCOCC1 (stereo not given)	inactive	
COc1cc2nc(N3CCN(C(=O)OCc4ccccc4)[C@H](C(=O)NC(C)(C)C)C3)nc(N)c2cc1OC	inactive	
NC1(C(=O)O)C[C@@H](C(=O)O)[C@H](C(=O)O)C1	inactive	

SMILES	AC50	activity, negative = inhibition
O=C(c1csnn1)N1CCC2(CC1)CCN(c1ncccn1)CC2	inactive	
Cn1c(=O)c2c(n(Cc3ccccc3)c1=O)NC(=O)C2CC(=O)NCc1cccc(Cl)c1 (stereo not given)	12.6 µM (active)	
Cc1ncc(CO)c(CO)c1O		7.59% [at 25.6 µM]
c1ccc2cc(Sc3ncnc4c3oc3ccccc34)ccc2c1	10 µM (active)	
Fc1cccc(F)c1C(Nc1nncs1)Nc1nncs1		-6.71% [at 11.4 µM]
COc1ccc(C(=O)N2CCC[C@@]3(CCN(Cc4ccc(C#N)cc4)C3)C2)cc1	inactive	
Nc1nc2c(c(=O)[nH]1)N(C=O)[C@H](CNc1ccc(C(=O)N[C@@H](CCC(=O)O)C(=O)O)cc1)CN2	inactive	
Cn1c(=O)c(-c2ccc(Cl)cc2)nc2cnc(OCc3ccccc3)nc21	inactive	
Cc1cccnc1NC(=O)C12CCC(C)(C(=O)O1)C2(C)C (stereo not given)	inactive	
CC1CN(C(=O)CN2C(=O)NC3(CCCCCC3)C2=O)CC(C)O1 (stereo not given)	inactive	
COc1ccccc1-n1c(SCC(=O)Nc2ccccc2F)nc2[nH]ncc2c1=O	15.8 µM (active)	
CC(C)(C)NC[C@H](O)COc1cccc2c1CCCC2=O	inactive	
CNCCC=C1c2ccccc2CCc2ccccc21	inactive	
Cc1ccc(-n2c(C)cc(C(=S)N3CCOCC3)c2C)cc1C	11.2 µM (active)	
OC[C@H]1NC[C@@H](O)[C@@H](O)[C@H]1O	inactive	
COCCSc1nnc(NC(=O)C(C)(C)C)s1	inactive	
O=C1C2ON(c3ccccc3)C(c3ccncc3)C2C(=O)N1c1ccccc1 (stereo not given)	0.398 µM (active)	
Cn1c(C(=O)Nc2ccccc2)cc2sccc21	20 µM (active)	
CN(C)c1ncc2nc(CCc3ccccc3)c(=O)n(Cc3cccs3)c2n1	15.8 µM (active)	
Cc1ccc(C)c(NC(=O)Cn2nnc(C(=O)NCc3cccs3)c2N)c1	inactive	
CCS(=O)(=O)c1ccc(C(=O)Nc2ccccc2)c(Cl)c1Cl	10 µM (active)	
COc1ccc(C(=O)N2CCC[C@@]3(CCN(Cc4cc(C(F)(F)F)cc(C(F)(F)F)c4)C3)C2)cc1	inactive	
CO[C@H]1COC(=O)C/C=C\[C@@H](C)COC(=O)[C@@H](OCc2ccccc2)/C=C\[C@@H]1C		-24.9% [at 11.4 µM]
C[C@@H]1CN2[C@H](c3ccc(Br)cc3)[C@H](C)CC[C@H]2C(=O)O1		-3.17% [at 11.4 µM]
